Measurements from PubChem BioAssay (EPA / NIEHS).
Results filed as inconclusive are left out. Activity calls are given as the source filed them. Rule for the calls, unless noted: active = hit-call score of the fitted dose curve at least 0.9, where 1 is the maximum; inactive = score below 0.9.

Tests used:
[1] = read-out: Intercellular Adhesion Molecule 1 (ICAM1), ICAM1 (gene 3383); assay: BSK_3C_ICAM1: BioMAP Diversity Plus: 3C Assay for Intercellular Adhesion Molecule 1 (ICAM1) Biomarker Activity (AID 2283003); details: primary human endothelial cells (HUVEC); actives raise or lower the signal
In short: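 Chemicals are dosed onto primary human umbilical vein endothelium (3C system). After 24 h, ICAM-1 is measured by ELISA, and responses are fitted bidirectionally relative to DMSO.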

[2] = target: Retinoic acid receptor alpha (Homo sapiens) (UniProt P10276); assay: ATG_RARa_TRANS: Attagene TRANS-FACTORIAL HepG2 Assay for human Retinoic Acid Receptor alpha (RARa) (AID 2283005; active = hit-call score of the fitted dose curve at least 0.9, where 1 is the maximum;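 for AC50: potency for increased reporter signal meaning RARa activation over DMSO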)
Retinoic acid receptor alpha (Homo sapiens), sequence (P10276 whole entry, looked up, the tested form may be a part): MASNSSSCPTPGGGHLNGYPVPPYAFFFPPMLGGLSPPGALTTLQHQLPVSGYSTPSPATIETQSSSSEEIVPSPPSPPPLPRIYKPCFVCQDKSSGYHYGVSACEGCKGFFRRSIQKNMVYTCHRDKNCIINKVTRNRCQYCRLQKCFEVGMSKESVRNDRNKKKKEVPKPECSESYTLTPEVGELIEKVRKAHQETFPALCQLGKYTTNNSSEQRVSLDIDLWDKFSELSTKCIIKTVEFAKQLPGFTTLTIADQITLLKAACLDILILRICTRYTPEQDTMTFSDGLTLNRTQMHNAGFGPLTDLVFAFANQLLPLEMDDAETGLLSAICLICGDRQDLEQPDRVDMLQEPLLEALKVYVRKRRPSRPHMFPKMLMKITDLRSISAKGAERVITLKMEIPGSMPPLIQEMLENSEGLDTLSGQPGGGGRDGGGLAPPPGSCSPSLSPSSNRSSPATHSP
In short: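 HepG2 transiently transfected with multiplex GAL4-UAS reporter units including a human RARa–GAL4 chimera; 24 h compound exposure. Reporter mRNA quantified by RT-PCR, 6-FAM labeling and capillary electrophoresis; gain of signal versus DMSO.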

[3] = BSK_3C_Proliferation: Cell Proliferation Assessment in the BioMAP Diversity Plus: 3C Assay (AID 2283006); details: primary human endothelial cells (HUVEC);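 for AC50: potency may reflect either rise or fall in cell number versus DMSO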
In short: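 Cells (human umbilical vein endothelial, sub-confluent) receive test chemical; after 48 h they are fixed in 10% trichloroacetic acid, stained with 0.1% SRB and read at 560 nm. Activity is referenced to DMSO, fitting increases and decreases.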

[4] = target: human Retinoic Acid Receptor gamma (RARg), RARG (gene 5916) (UniProt P13631); assay: ATG_RARg_TRANS: Attagene TRANS-FACTORIAL HepG2 Assay for human Retinoic Acid Receptor gamma (RARg) (AID 2283009; active = hit-call score of the fitted dose curve at least 0.9, where 1 is the maximum;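 for AC50: AC50 is for reporter induction above DMSO meaning RARg activation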)
human Retinoic Acid Receptor gamma (RARg), RARG (gene 5916), sequence (P13631 whole entry, looked up, the tested form may be a part): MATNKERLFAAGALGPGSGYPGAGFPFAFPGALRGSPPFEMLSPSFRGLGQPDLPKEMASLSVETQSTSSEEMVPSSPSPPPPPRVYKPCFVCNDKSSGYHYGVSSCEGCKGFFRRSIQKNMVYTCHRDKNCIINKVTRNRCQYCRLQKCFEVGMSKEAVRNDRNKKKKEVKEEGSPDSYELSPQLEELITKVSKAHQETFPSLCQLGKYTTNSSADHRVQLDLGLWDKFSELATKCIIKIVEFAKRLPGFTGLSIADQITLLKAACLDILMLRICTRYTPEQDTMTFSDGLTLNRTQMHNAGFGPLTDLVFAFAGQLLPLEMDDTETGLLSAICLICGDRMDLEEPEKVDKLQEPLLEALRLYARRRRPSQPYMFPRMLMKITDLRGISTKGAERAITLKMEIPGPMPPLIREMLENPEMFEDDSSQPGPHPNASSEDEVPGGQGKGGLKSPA
In short: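 TRANS format measured activity of exogenous NR-GAL4 fusion (RARg) in transfected HepG2 liver cells after 24 h dosing. Induced reporter RNA was detected by RT-PCR/capillary electrophoresis fluorescence, analysed in the positive direction against DMSO.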

[5] = target: human RAR-related Orphan Receptor beta (RORb), RORB (gene 6096) (UniProt Q92753); assay: ATG_RORb_TRANS: Attagene TRANS-FACTORIAL HepG2 Assay for human RAR-related Orphan Receptor beta (RORb) (AID 2283010; active = hit-call score of the fitted dose curve at least 0.9, where 1 is the maximum)
human RAR-related Orphan Receptor beta (RORb), RORB (gene 6096), sequence (Q92753 whole entry, looked up, the tested form may be a part): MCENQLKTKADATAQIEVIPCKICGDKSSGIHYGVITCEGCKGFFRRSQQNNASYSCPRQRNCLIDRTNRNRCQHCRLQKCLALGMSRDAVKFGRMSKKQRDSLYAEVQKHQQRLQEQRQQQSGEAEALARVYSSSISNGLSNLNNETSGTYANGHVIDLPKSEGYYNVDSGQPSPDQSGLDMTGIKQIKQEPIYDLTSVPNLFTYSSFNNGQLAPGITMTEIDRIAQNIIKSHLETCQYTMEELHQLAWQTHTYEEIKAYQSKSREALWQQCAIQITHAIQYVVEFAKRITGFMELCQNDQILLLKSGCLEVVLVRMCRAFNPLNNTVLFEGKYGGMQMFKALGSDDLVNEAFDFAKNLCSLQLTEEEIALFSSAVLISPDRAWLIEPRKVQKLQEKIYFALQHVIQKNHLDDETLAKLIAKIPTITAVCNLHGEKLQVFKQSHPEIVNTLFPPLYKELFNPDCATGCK
In short: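 Transfect HepG2 with multiple GAL4-UAS reporter transcription units; dose chemicals for 24 h; isolate RNA, reverse-transcribe and PCR-amplify reporter sequences; label, digest and resolve fragments by capillary electrophoresis; fit increases relative to DMSO.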

[6] = target: Retinoic acid receptor RXR-alpha (Homo sapiens) (UniProt P19793); assay: ATG_RXRa_TRANS: Attagene TRANS-FACTORIAL HepG2 Assay for human Retinoid X Receptor alpha (RXRa) (AID 2283012; active = hit-call score of the fitted dose curve at least 0.9, where 1 is the maximum)
Retinoic acid receptor RXR-alpha (Homo sapiens), sequence (P19793 whole entry, looked up, the tested form may be a part): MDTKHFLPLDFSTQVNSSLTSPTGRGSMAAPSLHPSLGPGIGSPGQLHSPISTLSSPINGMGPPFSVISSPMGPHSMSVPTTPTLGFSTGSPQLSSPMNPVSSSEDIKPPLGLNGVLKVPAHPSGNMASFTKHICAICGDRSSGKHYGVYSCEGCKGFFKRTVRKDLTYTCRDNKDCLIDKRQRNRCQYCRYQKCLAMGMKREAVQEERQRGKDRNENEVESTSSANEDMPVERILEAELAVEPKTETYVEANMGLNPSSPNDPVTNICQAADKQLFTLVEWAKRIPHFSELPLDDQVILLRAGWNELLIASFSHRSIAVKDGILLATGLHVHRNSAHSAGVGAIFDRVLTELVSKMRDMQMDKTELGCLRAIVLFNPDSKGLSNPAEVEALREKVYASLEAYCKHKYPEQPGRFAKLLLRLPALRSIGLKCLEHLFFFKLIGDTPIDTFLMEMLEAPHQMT
In short: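 Measures exogenous chimeric NR-GAL4 activity in transfected HepG2 liver cells after 24 h of dosing. Induced reporter mRNA was detected by RT-PCR with capillary electrophoresis, and gain of signal was analysed against DMSO.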

[7] = target: human Retinoid X Receptor beta (RXRb), RXRB (gene 6257) (UniProt P28702); assay: ATG_RXRb_TRANS: Attagene TRANS-FACTORIAL HepG2 Assay for human Retinoid X Receptor beta (RXRb) (AID 2283013; active = hit-call score of the fitted dose curve at least 0.9, where 1 is the maximum)
human Retinoid X Receptor beta (RXRb), RXRB (gene 6257), sequence (P28702 whole entry, looked up, the tested form may be a part): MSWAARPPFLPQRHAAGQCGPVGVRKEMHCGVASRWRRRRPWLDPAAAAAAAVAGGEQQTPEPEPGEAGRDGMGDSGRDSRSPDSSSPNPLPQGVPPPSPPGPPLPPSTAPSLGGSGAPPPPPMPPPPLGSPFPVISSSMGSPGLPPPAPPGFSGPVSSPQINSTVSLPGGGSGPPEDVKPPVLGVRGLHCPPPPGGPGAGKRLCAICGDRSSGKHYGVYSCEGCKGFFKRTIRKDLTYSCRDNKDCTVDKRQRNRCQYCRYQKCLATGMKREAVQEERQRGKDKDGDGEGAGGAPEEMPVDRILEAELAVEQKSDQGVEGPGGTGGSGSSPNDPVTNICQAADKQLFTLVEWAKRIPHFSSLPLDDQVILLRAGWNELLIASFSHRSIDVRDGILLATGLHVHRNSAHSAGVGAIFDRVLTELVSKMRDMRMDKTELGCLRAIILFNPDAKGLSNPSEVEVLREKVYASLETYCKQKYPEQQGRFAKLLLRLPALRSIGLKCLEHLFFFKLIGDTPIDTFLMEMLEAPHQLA
In short: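 Chimeric receptor-Gal4 activity was assessed in transiently transfected human HepG2 cells after 24 h exposure. Transcripts from GAL4-UAS reporters were quantified by fluorescent RT-PCR and capillary electrophoresis, with DMSO as negative control and baseline.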

[8] = read-out: E-selectin (Homo sapiens) (UniProt P16581); assay: BSK_3C_Eselectin: BioMAP Diversity Plus: 3C Assay for Eselectin Biomarker Activity (AID 2283015); details: primary human endothelial cells (HUVEC); actives raise or lower the signal
In short: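 Primary human umbilical vein endothelial cells (3C system), read 24 h after compound addition; E-selectin measured by ELISA. Bidirectional curve fitting against DMSO baseline; cytotoxicity by parallel SRB total-protein staining.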

[9] = read-out: Interleukin-1 alpha (IL1a), IL1A (gene 3552); assay: BSK_BE3C_IL1a: BioMAP Diversity Plus: BE3C Assay for Interleukin-1 alpha (IL1a) Biomarker Activity (AID 2283016); details: primary human bronchial epithelial cells; actives raise or lower the signal
In short: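 Signal from IL-1a ELISA, taken 24 h after chemical dosing of human bronchial epithelial cells, is compared with DMSO as baseline using bidirectional curve fitting.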

[10] = read-out: Monocyte Chemoattractant Protein-1 (MCP1), CCL2 (gene 6347); assay: BSK_3C_MCP1: BioMAP Diversity Plus: 3C Assay for Monocyte Chemoattractant Protein-1 (MCP1) Biomarker Activity (AID 2283017); details: primary human endothelial cells (HUVEC); actives raise or lower the signal
In short: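 Human umbilical vein endothelial cells (3C system) exposed to chemicals for 24 h; MCP-1 quantified by ELISA against the DMSO baseline with bidirectional fitting, and parallel SRB staining used to assess cytotoxicity.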

[11] = read-out: Monocyte Chemoattractant Protein-1 (MCP1), CCL2 (gene 6347); assay: BSK_4H_MCP1: BioMAP Diversity Plus: 4H Assay for Monocyte Chemoattractant Protein-1 (MCP1) Biomarker Activity (AID 2283018); details: primary human endothelial cells (HUVEC); actives raise or lower the signal
In short: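 Endothelial cells from umbilical vein were treated with test chemical, then after 24 h MCP-1 levels were quantified by ELISA; endpoint values came from bidirectional fitting with DMSO as baseline of activity.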

[12] = read-out: Human Leukocyte Antigen - DR isotype (HLADR), HLA-DRA (gene 3122); assay: BSK_3C_HLADR: BioMAP Diversity Plus: 3C Assay for Human Leukocyte Antigen - DR isotype (HLADR) Biomarker Activity (AID 2283019); details: primary human endothelial cells (HUVEC); actives raise or lower the signal
In short: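 HUVEC monoculture, HLA-DR measured by ELISA 24 h after chemical dosing. Fitted bidirectionally against DMSO baseline; parallel SRB staining assessed cytotoxicity, with 3C proliferation read by SRB at 48 h.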

[13] = read-out: Interleukin-8 (IL8), CXCL8 (gene 3576); assay: BSK_3C_IL8: BioMAP Diversity Plus: 3C Assay for Interleukin-8 (IL8) Biomarker Activity (AID 2283020); details: primary human endothelial cells (HUVEC); actives raise or lower the signal
In short: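 Endothelial primary cells of human umbilical vein origin are dosed with chemical; after 24 h the IL-8 biomarker is measured by ELISA, and concentration–response is fitted in both directions versus DMSO.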

[14] = read-out: Monokine induced gamma interferon (MIG), CXCL9 (gene 4283); assay: BSK_3C_MIG: BioMAP Diversity Plus: 3C Assay for Monokine induced gamma interferon (MIG) Biomarker Activity (AID 2283021); details: primary human endothelial cells (HUVEC); actives raise or lower the signal
In short: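 Endothelial primary cells (human umbilical vein) are dosed with test chemical in the 3C system. MIG levels are measured by ELISA at 24 h and fitted in both directions relative to DMSO.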

[15] = target: Peroxisome proliferator-activated receptor gamma (Homo sapiens) (UniProt P37231); assay: ATG_PPARg_TRANS: Attagene TRANS-FACTORIAL HepG2 Assay for human Peroxisome Proliferator-activated Receptor-gamma (PPARg) (AID 2283007; active = hit-call score of the fitted dose curve at least 0.9, where 1 is the maximum)
Peroxisome proliferator-activated receptor gamma (Homo sapiens), sequence (P37231 whole entry, looked up, the tested form may be a part): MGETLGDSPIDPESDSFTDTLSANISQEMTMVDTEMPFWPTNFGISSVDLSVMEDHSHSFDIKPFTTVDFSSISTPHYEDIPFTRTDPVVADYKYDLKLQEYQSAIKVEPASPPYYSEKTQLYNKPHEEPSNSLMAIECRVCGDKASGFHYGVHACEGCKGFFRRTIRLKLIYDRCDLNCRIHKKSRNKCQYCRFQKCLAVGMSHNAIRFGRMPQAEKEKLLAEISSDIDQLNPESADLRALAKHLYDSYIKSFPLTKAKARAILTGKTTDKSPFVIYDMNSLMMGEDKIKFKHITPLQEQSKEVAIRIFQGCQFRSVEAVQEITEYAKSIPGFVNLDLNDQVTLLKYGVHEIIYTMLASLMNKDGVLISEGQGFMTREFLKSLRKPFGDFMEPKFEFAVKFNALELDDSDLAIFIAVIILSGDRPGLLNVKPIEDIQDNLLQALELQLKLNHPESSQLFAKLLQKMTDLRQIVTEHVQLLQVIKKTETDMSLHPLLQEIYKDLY
In short: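 Gain-of-signal endpoint relative to DMSO, derived from reporter mRNA levels quantified by RT-PCR and capillary electrophoresis. Cells were HepG2 transiently expressing a chimeric NR-Gal4 construct with GAL4-UAS reporters, exposed to chemicals for 24 h.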

[16] = target: Nuclear receptor subfamily 1 group I member 2 (Homo sapiens) (UniProt O75469); assay: ATG_PXR_TRANS: Attagene TRANS-FACTORIAL HepG2 Assay for human Pregnane X Receptor (PXR) (AID 2283008; active = hit-call score of the fitted dose curve at least 0.9, where 1 is the maximum)
Nuclear receptor subfamily 1 group I member 2 (Homo sapiens), sequence (O75469 whole entry, looked up, the tested form may be a part): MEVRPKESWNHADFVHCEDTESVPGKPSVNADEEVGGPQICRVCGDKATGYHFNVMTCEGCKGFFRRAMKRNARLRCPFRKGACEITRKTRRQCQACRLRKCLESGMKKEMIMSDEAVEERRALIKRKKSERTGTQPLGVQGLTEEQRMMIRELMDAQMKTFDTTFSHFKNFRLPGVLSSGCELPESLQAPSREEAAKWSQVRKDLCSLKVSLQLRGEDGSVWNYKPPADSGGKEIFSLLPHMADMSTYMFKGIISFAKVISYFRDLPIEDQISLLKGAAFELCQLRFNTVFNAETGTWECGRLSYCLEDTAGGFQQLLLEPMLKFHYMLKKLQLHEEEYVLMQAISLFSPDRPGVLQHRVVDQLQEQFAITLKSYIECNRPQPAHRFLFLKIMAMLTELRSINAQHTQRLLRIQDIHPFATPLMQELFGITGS
In short: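 HepG2 transfected (FuGene 6) with GAL4-UAS reporter units + PXR-Gal4 chimera; dosed 24 h. Total RNA → oligo(dT) RT → PCR → 6-FAM primer extension → HpaI cut → CE. Gain-of-signal vs DMSO.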

[17] = target: human RAR-related Orphan Receptor gamma (RORg), RORC (gene 6097) (UniProt P51449); assay: ATG_RORg_TRANS: Attagene TRANS-FACTORIAL HepG2 Assay for human RAR-related Orphan Receptor gamma (RORg) (AID 2283011; active = hit-call score of the fitted dose curve at least 0.9, where 1 is the maximum)
human RAR-related Orphan Receptor gamma (RORg), RORC (gene 6097), sequence (P51449 whole entry, looked up, the tested form may be a part): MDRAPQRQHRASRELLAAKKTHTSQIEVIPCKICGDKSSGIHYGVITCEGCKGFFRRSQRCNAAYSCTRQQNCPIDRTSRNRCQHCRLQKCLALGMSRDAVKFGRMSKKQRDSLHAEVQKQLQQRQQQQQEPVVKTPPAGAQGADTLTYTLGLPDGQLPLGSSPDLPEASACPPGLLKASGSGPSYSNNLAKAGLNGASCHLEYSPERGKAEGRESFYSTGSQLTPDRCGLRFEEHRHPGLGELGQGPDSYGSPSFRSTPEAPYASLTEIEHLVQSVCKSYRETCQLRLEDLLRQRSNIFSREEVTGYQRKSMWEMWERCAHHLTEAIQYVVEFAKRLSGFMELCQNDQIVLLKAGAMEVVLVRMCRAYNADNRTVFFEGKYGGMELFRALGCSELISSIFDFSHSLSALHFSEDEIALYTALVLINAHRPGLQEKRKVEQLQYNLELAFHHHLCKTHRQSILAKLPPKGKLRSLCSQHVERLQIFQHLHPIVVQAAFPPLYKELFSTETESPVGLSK
In short: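 HepG2 cells transiently transfected with GAL4-UAS reporter units and chimeric RORg-Gal4 construct; after 24 h chemical exposure, reporter mRNA measured by RT-PCR with fluorescent capillary electrophoresis, gain of signal fitted against DMSO.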

[18] = target: human Peroxisome Proliferator-activated Receptor delta (PPARd), PPARD (gene 5467) (UniProt Q03181); assay: ATG_PPARd_TRANS: Attagene TRANS-FACTORIAL HepG2 Assay for human Peroxisome Proliferator-activated Receptor delta (PPARd) (AID 2283002; active = hit-call score of the fitted dose curve at least 0.9, where 1 is the maximum)
human Peroxisome Proliferator-activated Receptor delta (PPARd), PPARD (gene 5467), sequence (Q03181 whole entry, looked up, the tested form may be a part): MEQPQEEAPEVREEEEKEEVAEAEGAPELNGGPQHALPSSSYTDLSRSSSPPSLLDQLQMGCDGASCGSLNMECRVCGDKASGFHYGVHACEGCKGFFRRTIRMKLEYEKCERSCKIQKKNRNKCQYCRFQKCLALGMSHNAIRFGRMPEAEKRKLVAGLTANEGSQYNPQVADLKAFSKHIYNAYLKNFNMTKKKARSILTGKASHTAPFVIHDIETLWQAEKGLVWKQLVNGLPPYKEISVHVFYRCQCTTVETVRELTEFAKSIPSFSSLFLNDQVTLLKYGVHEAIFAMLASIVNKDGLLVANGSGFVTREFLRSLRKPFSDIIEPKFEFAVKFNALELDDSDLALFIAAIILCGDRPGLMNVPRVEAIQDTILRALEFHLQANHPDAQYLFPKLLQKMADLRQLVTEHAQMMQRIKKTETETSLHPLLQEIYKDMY
In short: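 HepG2 cells transiently transfected with GAL4-UAS multiplexed reporter units driven by exogenous chimeric NR-GAL4 proteins; 24 h compound exposure. Reporter mRNA measured by RT-PCR, 6-FAM primer extension, HpaI digestion and capillary electrophoresis; gain of signal fitted relative to DMSO.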

[19] = target: human Thyroid Receptor alpha (THRa1), THRA (gene 7067) (UniProt P10827); assay: ATG_THRa1_TRANS: Attagene TRANS-FACTORIAL HepG2 Assay for human Thyroid Receptor alpha (THRa1) (AID 2283014; active = hit-call score of the fitted dose curve at least 0.9, where 1 is the maximum)
In short: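 HepG2 cells transiently transfected with chimeric NR-Gal4 and GAL4-UAS reporter units, dosed 24 h. Reporter mRNA quantified by RT-PCR, fluorescent labeling, HpaI digestion and capillary electrophoresis; gain-of-signal fit versus DMSO.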

Measured: AC50

E-selectin (Homo sapiens), sequence (P16581 whole entry, looked up): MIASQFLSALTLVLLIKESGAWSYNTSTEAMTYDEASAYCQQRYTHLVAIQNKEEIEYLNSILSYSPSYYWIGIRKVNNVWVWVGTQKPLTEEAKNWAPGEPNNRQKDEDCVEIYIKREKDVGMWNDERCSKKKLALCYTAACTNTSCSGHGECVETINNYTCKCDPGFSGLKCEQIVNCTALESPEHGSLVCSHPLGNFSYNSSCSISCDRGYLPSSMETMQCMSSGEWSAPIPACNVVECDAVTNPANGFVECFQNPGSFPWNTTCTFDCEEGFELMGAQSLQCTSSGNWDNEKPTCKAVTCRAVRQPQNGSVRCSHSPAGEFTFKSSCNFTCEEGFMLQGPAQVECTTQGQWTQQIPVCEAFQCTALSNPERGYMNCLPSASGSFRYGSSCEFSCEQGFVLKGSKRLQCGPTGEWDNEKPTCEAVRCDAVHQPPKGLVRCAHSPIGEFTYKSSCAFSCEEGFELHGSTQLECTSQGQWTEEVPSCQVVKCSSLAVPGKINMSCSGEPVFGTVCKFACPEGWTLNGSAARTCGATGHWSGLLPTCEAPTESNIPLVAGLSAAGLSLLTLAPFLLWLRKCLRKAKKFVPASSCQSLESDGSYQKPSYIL

NCCO
not listed: [15] | [16] | [17] | [18] | [19]
inactive: all other assays above

NS(=O)(=O)c1cc2c(cc1Cl)NCNS2(=O)=O
not listed: [2] | [4] | [5] | [18] | [19]
inactive: all other assays above

CC1=C(/C=C/C(C)=C/C=C/C(C)=C/CO)C(C)(C)CCC1
active: [2] 0.073 µM | [3] 27.6 µM | [15] 28.1 µM | [16] 0.28 µM | [4] 0.117 µM | [6] 1.87 µM | [7] 0.474 µM | [8] 19.3 µM | [12] 25.3 µM
inactive: [1] | [9] | [10] | [11] | [13] | [14]

Cc1cccc(Nc2cc(Cl)nc(SCC(=O)O)n2)c1C
inactive: [1] | [3] | [8] | [9] | [10] | [11] | [12] | [13] | [14]
active: [16] 21 µM

c1cc(-c2ccncc2)ccn1
not listed: [5] | [6] | [7] | [15] | [16] | [17] | [18] | [19]
inactive: all other assays above

CNC(=O)[C@H]1O[C@@H](n2cnc3c(NCc4cc(Cl)ccc4OCc4cc(C)no4)ncnc32)[C@H](O)[C@@H]1N
not listed: [2] | [4] | [5] | [6] | [19]
inactive: all other assays above

O=C(O)CCCCC(=O)O
not listed: [2] | [4] | [15] | [16] | [18] | [19]
inactive: all other assays above

CC(=O)OCCOCCOCCOC(C)=O
not listed: [5] | [6] | [16] | [17] | [18]
inactive: all other assays above

CCOC(=O)CCC(=O)OCC
not listed: [2] | [7] | [15] | [16] | [17] | [18] | [19]
inactive: all other assays above

Cc1ccc(Cl)cc1
not listed: [2] | [4] | [5] | [7] | [17] | [19]
inactive: all other assays above
